Screens from PubChem.
Compounds with a hit are over-represented: about 4.1% of the library has one in this group of screens.
hcDAF-12 act = H. contortus DAF-12 nuclear receptor activators, primary screen, cell-based, luminescence, HEK293, lit1-tk-luc reporter; hit rate 1.4% among 370,000; activation, % at 6.8 µM; HEK293 hcDAF-12 lit1-tk-luc reporter; 0% DMSO, 100% Δ7-dafachronic acid; AID 652067, 2013;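 active = activation above the mean of all tested compounds plus 3 SD, cut at about 5.5% in these data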;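 also: 100% = response to 3 µM Δ7-dafachronic acid high control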
DAX1 inh-1 = DAX1 (NR0B1) inhibitors on StAR promoter, primary screen, cell-based, luminescence, SF-1 (NR5A1), full-length DAX-1; HEK293T StAR-luciferase reporter, SF-1/DAX-1 repression relief; inhibition, % at 6.8 µM; hit rate 1.1% among 370,000; AID 652010, 2013;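 active = inhibition above the mean over all tested compounds plus 3 SD, cut at about 3.6% in these data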;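 also: 0% = DAX-1 cells with DMSO and 100% = cells lacking DAX-1 with DMSO; higher inhibition means more luminescence from relief of DAX-1 repression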
hgDAF12 agonist = H. glycines DAF-12 receptor agonists, primary screen, cell-based, luminescence, HEK293, GAL4 fusion, UAS-luciferase; Nuclear hormone receptor DAF-12 (Heterodera glycines), GAL4 fusion; HEK293 GAL4-hgDAF12 UAS-luciferase reporter, agonist luminescence; normalized to butyrate control; activation, % at 6.8 µM; hit rate 1.8% among 370,000; AID 687014, 2013;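 active = activation above a cutoff set at the mean of all screened compounds plus 3 SD, cut at about 10% in these data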;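 also: 0% = DMSO wells and 100% = sodium butyrate wells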
DAX1 inh-2 = DAX1 (NR0B1) inhibitors, primary screen, cell-based, HEK293, Gal4-DAX1, luciferase luminescence; Nuclear receptor subfamily 0 group B member 1 (Homo sapiens), P51843; HEK293 Gal4-DAX1 luciferase reporter; inhibition, % at 6.75 µM; hit rate 0.99% among 340,000;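 active = inhibition above the mean over all tested compounds plus 3 SD, cut at about 4.2% in these data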;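 also: 0% = DAX1-transfected cells with DMSO and 100% = empty-vector control cells with DMSO; inhibition shows as a rise in luminescence from relieved DAX1 repression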
Target sequence (P51843 207-470 limits assumed): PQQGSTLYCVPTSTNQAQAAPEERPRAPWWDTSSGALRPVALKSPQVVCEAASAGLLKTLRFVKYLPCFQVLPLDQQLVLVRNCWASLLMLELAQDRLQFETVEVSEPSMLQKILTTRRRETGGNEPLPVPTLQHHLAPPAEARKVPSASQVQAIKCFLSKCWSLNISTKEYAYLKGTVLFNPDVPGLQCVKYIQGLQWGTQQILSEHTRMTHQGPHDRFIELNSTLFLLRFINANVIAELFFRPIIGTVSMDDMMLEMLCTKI
ssDAF-12 act = S. stercoralis DAF-12 nuclear receptor activators, primary screen, cell-based, luminescence, HEK293, GRIP1 co-expression, lit1-tk-luc; activation, % at 6.8 µM; Nuclear hormone receptor DAF-12 (Strongyloides stercoralis); HEK293 ssDAF-12/GRIP1 lit1-tk-luc reporter; % of 3 µM dafachronic acid response; AID 652126, 2013; hit rate 1% among 370,000;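 active = activation above the mean over all tested compounds plus 3 SD, cut at about 0.9% in these data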;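 also: 0% = DMSO-only wells and 100% = 3 µM delta7-dafachronic acid wells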
* = called active by the depositor; · = no result shown.

SMILES	hcDAF-12 act	DAX1 inh-1	hgDAF12 agonist	DAX1 inh-2	ssDAF-12 act
CC1(C)OC(C)(C)C(=N/O)/C1=N\N	0	0	-5	·	-1
CCc1cc2c(=O)c(-c3nc4ccccc4n3C)c(COCC(=O)O)oc2cc1O	2	1	1	0	0
O=C(N/N=C/c1ccc(F)cc1)c1cccc(NC(=O)c2ccccc2Cl)c1	-2	0	2	3	-1
O=S1(=O)c2ccc(Br)cc2OC[C@H](Cc2ccccc2)N1Cc1cn(CCC2OCCO2)nn1	-3	-1	2	·	-1
COc1ccc(OCCNC(=O)c2ccccc2Cl)cc1	-1	0	2	-1	0
CN1CCN(c2ccncc2S(=O)(=O)N2CCCCC2)CC1	0	0	1	4.9*	-1
COC(=O)c1cc(-c2cccc(C(F)(F)F)c2)c(=O)n2c1CCC2	2	-1	1	·	-1
COc1ccccc1C(=O)N1CCCC1(C#N)c1ccccc1 (stereo not given)	0	0	0	1	-1
C=CCn1c(SCCOC)nc2c1c(=O)[nH]c(=O)n2C	6.5*	2	-3	1	-1
CN(CCO)c1ccc2c(c1)Oc1ccccc1CN(Cc1cn(Cc3ccccc3C(F)(F)F)nn1)S2(=O)=O	-2	2	1	·	-1
Cn1c(SCc2ccccc2)nnc1-c1ccco1	-1	0	13*	0	-1
CCn1c2ccccc2c2cc(C=NNC(=O)c3ccoc3C)ccc21	-1	-2	11*	·	-1
O=C(NC1=NC2(C=C3CCCCC3n3c(=O)n(-c4ccccc4)c(=O)n32)CN1CC1CC1)c1ccccc1 (stereo not given)	-3	0	-1	·	-2
CC(=O)Nc1ccc2nc(-c3ccc(Br)o3)[nH]c2c1	2	1	11*	-1	0
C/C(=C\C(=O)Nc1nccs1)c1ccccc1	3	2	12*	0	0
C=CCN(CC#Cc1ccc(C(F)(F)F)cc1)CC=C	3	0	-4	·	-1
Cn1c(-c2ccccc2)cc2onc(-c3ccccc3)c2c1=O	5.6*	3	4	2	0
O=C(N/N=C\c1cc2c(cc1Cl)OCO2)c1cccs1	4	3	13*	0	0
O=C(CCO)c1ccc(O)cc1	-1	1	3	4.3*	-1
Cc1ccc(SCc2cn3cccnc3n2)cc1	1	1	5	2	-1
CC1CCCC(C)N1C(=O)CSc1nc2ccccc2s1 (stereo not given)	3	1	7	5.0*	0
Cc1ccc(S(=O)(=O)Nc2cc3c(C(=O)O)c(C)oc3c3ccccc23)c(C)c1	1	0	-2	2	0
CCOc1ccc(CN2CCN(Cc3cc4ccccc4[nH]3)CC2CCO)cc1 (stereo not given)	5	0	1	-2	2.0*
COc1ccc(-c2cc3cc(OC)c(OC)cc3c(C)n2)cc1	0	1	11*	0	-1
Cc1nn(-c2ccccc2)nc1C(=O)Nc1ccccc1C(=O)NCC1CC1	-2	0	-2	·	-1
SMILES	hcDAF-12 act	DAX1 inh-1	hgDAF12 agonist	DAX1 inh-2	ssDAF-12 act
COc1ccc(Oc2c(Br)cnn(Cc3cccc4ccccc34)c2=O)cc1	-2	1	-2	·	-1
CC(C(=O)NCC1CCCO1)c1ccc([N+](=O)[O-])cc1 (stereo not given)	0	0	-3	5.0*	-2
O=C(O)Cn1cc(/C=C/[N+](=O)[O-])c2ccccc21	4	1	3	-1	0.9*
COc1ccc(C(=O)OCCN(C)C2CN(Cc3cn(Cc4ccccc4Cl)nn3)S(=O)(=O)C2)cc1OC (stereo not given)	0	-2	-1	·	-1
COC(=O)[C@]12C[C@H](CC(=O)NCC3CCCCC3)C(=O)N(Cc3ccc(Cl)cc3Cl)C1=C[C@H](C1CCCC1)O[C@@H]2C	-3	0	2	·	-1
CN(C)c1ccc(CN(Cc2ccco2)C(=O)c2ccco2)cc1	-1	1	-2	-1	-1
Nn1c(SCc2cccc3ccccc23)nnc1-c1n[nH]c2c1CCC2	-4	-1	-3	·	-1
CCc1cccc2c1NC(=O)C21OCCO1	3	0	4	2	1.2*
CC(=O)N1N=C(c2ccc(C)cc2)OC1c1ccc(C(C)C)cc1 (stereo not given)	1	1	4	4.5*	-1
COc1cccc(/C=C/C(=O)c2ccc3c(c2)OCCO3)c1OC	0	0	10*	0	-1
CCCC[C@H](C(=O)N(C)c1ccccc1)[C@@H](O)c1ccc(C(C)=O)cc1	-4	0	0	·	-1
O=C(NCc1ccc2c(c1)OCO2)c1ccc2c(=O)n(C3CCCC3)c(=O)[nH]c2c1	0	0	2	4.9*	-1
O=C(N1CCOCC1)N1CCN(c2nc(-c3ccccc3)cs2)CC1	0	0	2	1	-1
CCn1c(=O)cc(OCC(=O)O)c2ccccc21	0	-1	1	0	-1
COc1ccc(C(=O)COC(=O)c2ccccc2O)c(OC)c1	2	3.9*	12*	1	0
C[C@@H]1CCN(C2CC2)S(=O)(=O)c2c(cccc2N2CC[C@@H](O)C2)O1	-1	-1	0	·	-1
S=c1[nH]ccn1-c1c(Cl)cccc1Cl	6.5*	0	10	0	0
CCCCCCCCNc1nc(Cl)nc(NCc2ccco2)n1	4	0	-1	0	-1
CC(Oc1ccccc1Cl)C(=O)N(Cc1ccco1)C1CCS(=O)(=O)C1 (stereo not given)	-1	1	-2	-2	1.6*
CCCCOc1ccc(C(=O)NC2CCCCN(Cc3ccccc3C)C2=O)cc1 (stereo not given)	-4	-4	1	·	-2
Cc1ccc(NC(=O)c2cc(-c3ccco3)on2)cc1C	2	0	13*	2	0
C/C(=N\O)c1ccc2c3c([nH]c2c1)CCCC3	-1	0	11*	1	-1
CS(=O)(=O)Nc1ccc(C(=O)Nc2ccccc2Cl)cc1	0	0	5	·	-1
